Reference: PubChem BioAssay (NCI)
This is part of a sample that, as a whole, favours compounds with a hit. Of some 83,000 tested, about 20% had one in any assay.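 The test compound was applied at a single concentration to cells in 96-well plates for 48 hours, and percent growth was recorded.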 A number with no mark means an inactive call. Active and inactive are the calls of the source. How the source made its calls: active means growth percent below 10; inactive means the rest.

Key:
Test in all cases: NCI-60 one-dose screen, 48 h (100 = growth as untreated, 0 = no growth, -100 = all killed)
Conditions in all cases: 10 µM unless noted
[1] = system: DU-145 prostate
[2] = system: K-562 leukemia
[3] = system: MALME-3M melanoma
[4] = system: MDA-MB-231 breast
[5] = system: RXF 393 renal
[6] = system: SF-268 CNS
[7] = system: SF-295 CNS
[8] = system: SF-539 CNS
[9] = system: UACC-257 melanoma
[10] = system: M14 melanoma

| SMILES | growth [1] | growth [2] | growth [3] | growth [4] | growth [5] | growth [6] | growth [7] | growth [8] | growth [9] | growth [10] |
| --- | --- | --- | --- | --- | --- | --- | --- | --- | --- | --- |
| Oc1c(CN2CCCC2)cc(COCc2ccccc2)c2cccnc12 | 30.4% | 12.2% | 30.8% | 35.9% | 46.5% | 23.2% | 18.3% | -5.32% (active) | -16.1% (active) | -2.08% (active) |
| Cc1cc2oc(=O)cc(CP(=O)(O)O)c2cc1O | 103% | 107% | 85.8% | 97.4% | 103% | 96.6% | 100% | 96.8% | 94.5% | 103% |
| COc1ccc(C2CC(c3ccc(Nc4nc(Nc5ccc(F)cc5)nc(Nc5ccc(F)cc5)n4)cc3)=NN2C(C)=O)cc1 (stereo not given) | 115% | 83.1% | 78.1% | 122% | 94.4% | 103% | 81.2% | 92.1% | 111% | 100% |
| Cc1[nH]c(C(=O)Nc2cccc(OC3CCNCC3)c2)c(Cl)c1Cl | 88% | 0.0646% (active) | 27.2% | 50.7% | 40.9% | 74.5% | 58.7% | 71.5% | 17.7% | -12.4% (active) |
| CCN(CC)CCN(CCN(CC)CC)c1ccccc1 | 109% | 93% | 110% | 89.6% | 90.8% | 97.7% | 111% | 87.6% | 93.1% | 82.3% |
| C=CCOC(=O)C1=C(C)NC(=O)NC1c1c(Cl)n(C)c2ccccc12 (stereo not given) | 107% | 106% | 105% | 96% | 100% | 95.4% | 99.4% | 93.5% | 99.4% | 95.3% |
| CCOC(=O)c1cn2ncnc(Oc3ccc(NC(=O)NC4CC4)c(F)c3)c2c1C | 110% | 88.6% | 107% | 99.3% | 97.2% | 95% | 98.5% | 85% | 107% | 109% |
| CCOC(=O)Nc1nc2ccc(SCC(C)C)cc2s1 | 42.2% | 18% | 32.4% | 40.6% | -3.43% (active) | 45.2% | 26.1% | 12.3% | 55% | 25.8% |
| CC(C)CSc1oc(-c2ccccc2)nc1S(=O)(=O)c1ccccc1 | 99.3% | 92.4% | 95.6% | 89.4% | 82.6% | 87.3% | 84.3% | 101% | 92.2% | 98.3% |
| O=C(CN1C(=O)NC2NC(=O)NC21)N/N=C/c1ccc(Cl)cc1Cl (stereo not given) | 113% | 105% | 106% | 109% | 117% | 99.6% | 101% | 93.3% | 114% | 104% |
| COc1ccc(C2=CN3CC=CCC3CC2=O)cc1 (stereo not given) | 100% | 105% | 116% | 98.3% | 100% | 101% | 104% | 104% | 71.6% | 99.5% |
| CCOC(=O)C(=Cc1cccc(C#N)c1)C(=O)OCC | 48% | 22.7% | 49.9% | 55.4% | 33.5% | 64.1% | 95.9% | 62.9% | 69.6% | 62.3% |
| C[C@@H]1O[C@@H](O[C@@H]2C[C@H](c3ccc4c(c3O)C(=O)C3=C(C4=O)[C@@]4(O)C(=O)C[C@](C)(O)C[C@@]4(O)C=C3)O[C@H](C)[C@H]2O)C[C@H](O)[C@@H]1O | 104% | 91.3% | 90.7% | 102% | 106% | 91.1% | 108% | 101% | 101% | 98.4% |
| Cc1cscc(C)c1=S | 4.23% (active) | 96% | 96.1% | 97.8% | 71.2% | 95.7% | 76% | 96.9% | 89% | 93.1% |
| Cn1cc(-c2ccc3cc(-c4ccc(CC(=O)Nc5cc(C(C)(C)C)on5)cc4)cnc3c2)cn1 | 22.1% | 5.03% (active) | -15.8% (active) | 11.4% | -0.246% (active) | 15.7% | 29.7% | 20.4% | 5.83% (active) | 0.0609% (active) |
| CCCCCCCCn1ccc2cc(NC(=O)Cn3cc(CN4CCC(C)CC4)nn3)ccc21 | 42.3% | -25.6% (active) | -70.5% (active) | 9.71% (active) | 24.8% | 32.8% | -74.3% (active) | 11.5% | -35.8% (active) | -65.2% (active) |
| CCCCc1oc2ccccc2c1C(=O)c1ccc(O)cc1 | 101% | 37.8% | 85.4% | 79.1% | 72.7% | 94.2% | 175% | 82.5% | 76.8% | 92.2% |
| C=C1C(=O)O[C@H]2[C@H]1CC/C(COC(=O)/C=C\C(=O)NCc1ccc(Cn3c(=O)sn(-c4ccccc4)c3=O)cc1)=C\CC[C@@]1(C)O[C@@H]21 | 55.7% | 16.2% | 55.9% | 85.6% | 84.3% | 99.1% | 103% | 92% | 73.8% | 47.8% |
| CN(C)c1ccc(-c2cc(-c3ccc(Nc4nc(Nc5ccc(Cl)cc5)nc(Nc5ccc(Cl)cc5)n4)cc3)nc(N)c2C#N)cc1 | 95.8% | 68.4% | 81.8% | 77.4% | 37.1% | 94.9% | 64% | 77.9% | 99.1% | 71.4% |
| C=CCn1c(SCC(=O)Nc2ccc(C(=O)/C=C/c3cc(OC)c(OC)c(OC)c3)cc2)nnc1-c1cc(-c2ccc(OC)cc2)nc2ccccc12 | 96.5% | 83.1% | 95.3% | 76.8% | 89.5% | 91.4% | 106% | 90.9% | 100% | 107% |
| CCCCCCCCn1ccc2cc(NC(=O)Cn3cc(CN4CCCCCC4)nn3)ccc21 | 30.7% | -62.2% (active) | -88.6% (active) | -26% (active) | 29.2% | 15.5% | -71.3% (active) | -73.9% (active) | -49.2% (active) | -68.3% (active) |
| CCN(CC)c1ccc(N2C(=O)/C(=C/c3cccs3)SC2=S)cc1 | 100% | 94% | 84.2% | 91.3% | 98.3% | 92.1% | 99.6% | 94.3% | 80.6% | 95.4% |
| CC12CCC(/C(=C/NNc3ccc([N+](=O)[O-])cc3[N+](=O)[O-])C1=O)C2(C)C (stereo not given) | 4.67% (active) | 77.9% | 128% | 66.1% | 64.6% | 77.8% | 85.2% | 102% | 64.4% | 65.5% |
| CC(C)c1ccc(C(=O)Nc2sc3cc(O)ccc3c2C#N)cc1 | 50.5% | 13.8% | 39.2% | 46.3% | 45.2% | 44.8% | 22.2% | 32.5% | 51.3% | 5.43% (active) |
| Clc1ccc(-c2nc(-c3c[nH]c4ncccc34)cs2)cc1 | 79.6% [100 µM] | 100% [100 µM] | 73% [100 µM] | 31.1% [100 µM] | 18.5% [100 µM] | 40.9% [100 µM] | 18.6% [100 µM] | 20.6% [100 µM] | 105% [100 µM] | 70.3% [100 µM] |
